The list is not random: actives were taken first. Their share in the collection is about 6.6%.
NR3A LBD binder = NR3A (human) ligand-binding domain modulation; actives 2.5% (n = 340,000); AID 1259313; NR3A LBD differential scanning fluorimetry, Tm shift; 0% = protein alone, 100% = glycine-bound protein; Tm shift relative to glycine control, % at 25 µM;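 active = melting temperature shift of at least 10% of the positive control shift, at one fixed dose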
Beta apoptosis = beta cell apoptosis inhibition; INS-1E cytokine-induced death, ATP luminescence, 48 h; percent of positive-control rescue, neutral wells zero; protection from apoptosis, % (concentration not given with the values); actives 0.8% (n = 300,000); AID 435005;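 active = Every replicate reaches about 75%, or at least half do and their mean reaches it too, limit read from the data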;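 also: higher means more ATP so stronger rescue from cytokine killing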
MPTP block = blocks calcium-induced mitochondrial swelling; isolated mouse mitochondria, Ca2+ swelling absorbance, 30 min; inhibition, % at 10 µM; actives 1.4% (n = 360,000);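 active = inhibition of 50% or more, scaled per plate between neutral and stimulator controls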
CSC inhib = cancer stem cell inhibition | actives 1.1% (n = 300,000) | inhibition, % at 7.5 µM | AID 2717 | cancer stem cell-like cells viability, luminescence; in the data active = inhibition above about 75%; tested in HMLE shEcad cells
Mdm2-MdmX inh = human Mdm2/MdmX binding inhibition; actives 3% (n = 330,000); AID 485346; inhibition, % at 8 µM; SaOS-2 split-luciferase Mdm2/MdmX complementation, luminescence; O15151+Q00987;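 active = inhibition of at least 50% at 8 µM in the primary screen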
Gli-Sufu antag = Gli-Sufu pathway antagonism; Sufu-KO-LIGHT fibroblasts, Gli luciferase reporter luminescence; inhibition, % at 5 µM; actives 0.74% (n = 340,000); AID 588413;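 active = inhibition above about 55%, limit read from the data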
MPTP counter = mitochondrial membrane potential, counter-screen; actives 78% (n = 5,000); isolated mitochondria, Rhodamine 123 fluorescence; shares compounds with MPTP block; inhibition, % at 10 µM; in the data active = inhibition above about 22%
MPTP abs DR = dose response confirmation of mitochondrial permeability transition pore inhibitors. shares compounds with MPTP block. isolated mitochondria swelling, absorbance. IC50, µM. actives 58% (n = 780); in the data active = IC50 below about 20 µM
MPTP counter DR = MPTP inhibitor counter-screen activity, dose response; AID 651564; actives 49% (n = 780); shares compounds with MPTP block; IC50, µM; isolated mitochondria counterscreen, fluorescence read-out; in the data active = IC50 below about 80 µM
Numbers stand for hits; 0 = inactive; - = no result shown.

SMILES | NR3A LBD binder | Beta apoptosis | MPTP block | CSC inhib | Mdm2-MdmX inh | Gli-Sufu antag | MPTP counter | others
Cc1ccc(C23CC4CC(CC(NC(=O)N5CCN(C)CC5)(C4)C2)C3)cc1 | 0 | 0 | 71 | 0 | 0 | 0 | 0 | MPTP abs DR=16;MPTP counter DR=0
CCCn1c(=S)[nH]c2cc(C(=O)NCC3CCCO3)ccc2c1=O (stereo not drawn) | 0 | 0 | 0 | 0 | 0 | 0 | -
CN(C)CCCNS(=O)(=O)c1ccc(NC2CCCCCC2)c([N+](=O)[O-])c1 | 0 | 84.8 | 85.1 | 0 | 0 | 0 | 81.2
CCOC(=O)CNC(=O)c1ccc(C#CC2(O)CCCCC2)cc1 | 0 | 0 | 0 | 0 | 0 | 0 | -
CCC(C)[C@H]1CNCCN1CCc1cccc2ccccc12 (stereo partly drawn) | 0 | 0 | 0 | 0 | 0 | 0 | -
N#Cc1cc(C(=O)c2cc(F)ccc2O)cn(-c2nccs2)c1=O | 0 | 0 | 52 | 0 | 0 | 0 | 86
Cc1ccc(CN2CCc3c(OCc4ccc(F)cc4)cccc3C2=O)cc1 | 0 | 0 | 0 | 0 | 0 | 0 | -
Cc1ccc2cc(CCl)c(Cl)nc2c1 | 0 | 0 | 0 | 0 | 0 | 0 | -
O=C1c2ccccc2CN1C(CO)Cc1ccccc1 (stereo not drawn) | 0 | 0 | 0 | 0 | 0 | 0 | -
O=C(CSc1nc2ccccc2s1)NNC(=S)Nc1ccc(Cl)cc1 | 32 | 0 | 93 | 0 | 0 | 0 | 86
COCCOc1ccc(C(F)(F)F)cc1NC(=O)c1ccc(C)cc1 | 0 | 0 | 58.0 | 0 | 0 | 0 | 0 | MPTP abs DR=15.3;MPTP counter DR=0
CCOC(=O)c1ccc(NC(=S)NC2CCCC2)cc1 | 0 | 0 | 95 | - | 0 | 0 | 96
Oc1ccc(Nc2ccnc3cc(Cl)ccc23)cc1 | 0 | 0 | 0 | 0 | 0 | 0 | -
Cc1ccc(NC(=O)C2C(c3ccccc3)C2(Cl)Cl)c(C)c1 (stereo not drawn) | 0 | 0 | 53 | 0 | 0 | 0 | 62
CCCCn1c(=N)n(CC(O)COc2ccccc2)c2ccccc21 (stereo not drawn) | 0 | - | 76 | 0 | 0 | 0 | 0 | MPTP abs DR=13;MPTP counter DR=36
O=C(N/N=C/c1cccc(C(F)(F)F)c1)c1ccccc1O | 0 | 0 | 65 | - | 0 | 0 | 55
CC(=O)NC(CC(C)C)C(=O)NC(CO)C(=O)NC(CCC(=O)O)C(=O)NC(C)C(=O)NC(CC(C)C)C(N)=O (stereo not drawn) | 0 | 0 | 0 | 0 | 0 | 0 | -
Cc1ccc(CNc2nc(NCc3ccccc3)nc3ccsc23)c(C)c1 | - | - | 53 | - | - | - | 101
CC1(c2ccccc2)CC(C)(C)N2C(=O)/C(=C3\SC(=S)NC3=O)c3cccc1c32 (stereo not drawn) | 0 | 0 | 102 | 105 | - | 0 | 63
C[C@@H]1COC(=O)[C@H](Cc2ccc(F)cc2)CC/C=C/C[C@@H](CC(=O)N[C@@H](CO)Cc2ccccc2)C(=O)N1 | 0 | 0 | 0 | 0 | 0 | 0 | -
O=C(Nc1ccccc1N1CCCCC1)c1ccc([N+](=O)[O-])o1 | 0 | - | 0 | - | 0 | 0 | -
CN(NS(=O)(=O)c1ccc(Br)cc1)c1nc(C(F)(F)F)nc2ccccc12 | 0 | 0 | 73 | 0 | 0 | 0 | 86
[O-][n+]1ccc(C(O)c2ccccc2)cc1 (stereo not drawn) | 0 | 0 | 0 | 0 | 0 | 0 | -
O=[N+]([O-])c1ccc(O)c(C(C#Cc2ccccc2)N2CCOCC2)c1 (stereo not drawn) | 0 | 0 | 68.2 | 0 | 0 | 0 | 86.6
COc1ccccc1Oc1ccc2c(c1)C(=O)N(c1cccc3ncccc13)C2=O | 0 | - | 96 | - | - | 0 | 112
SMILES | NR3A LBD binder | Beta apoptosis | MPTP block | CSC inhib | Mdm2-MdmX inh | Gli-Sufu antag | MPTP counter | others
CC(=O)NC(NC(=S)Nc1ccc(N=Nc2ccccc2C)cc1C)C(Cl)(Cl)Cl (stereo not drawn) | 0 | - | 88 | 0 | 0 | 0 | 63
Cc1snc(S(=O)(=O)/C(C#N)=N/Nc2ccc(C(F)(F)F)cc2)c1C#N | 24 | 0 | 90 | 89 | 0 | 0 | 103
OCC1CCN(Cc2cn(Cc3ccccc3)nc2-c2cc3ccccc3o2)CC1 | 0 | 0 | 52 | 0 | 0 | 0 | 0 | MPTP abs DR=18;MPTP counter DR=0
O=C(Nc1ccc(F)cc1)Nc1cc(S(=O)(=O)N2CCOCC2)ccc1N1CCCC1 | 0 | 0 | 0 | 0 | 0 | 0 | -
O=C1c2cccc(-c3ccc(C(F)(F)F)cc3)c2C2CC=CCN12 (stereo not drawn) | - | - | 0 | - | - | - | -
O=C(Nc1ccncc1)Nc1ccc(F)c(Cl)c1 | 0 | 0 | 92 | 0 | 0 | 0 | 107
CCOC(=O)c1sc(NC(=O)c2ccc(S(=O)(=O)N3CCCCC3)cc2)nc1-c1ccccc1 | 13 | 0 | 50 | 0 | 0 | 0 | 32
Cn1c(CC(=O)NC(C)(C)CO)c(Sc2ccccc2)c2ccccc21 | 0 | 0 | 0 | 0 | 0 | - | -
Cc1ccc(-n2[nH]c(C)c(/C=N/Nc3ccc([N+](=O)[O-])cc3[N+](=O)[O-])c2=O)cc1 | 22 | 0 | 112 | 0 | 0 | 0 | 69
CCc1nc2ccc(C(=O)N3CCN(c4ccccc4)CC3)cn2c1N(C)CCC(C)C | - | - | 0 | - | - | - | -
CN(C)Cc1nc2ccccc2c(=O)n1Cc1nc(-c2cccc([N+](=O)[O-])c2)cs1 | 0 | 0 | 0 | 0 | 0 | 0 | -
C(=C\c1nc(N2CCCCCC2)c2ccccc2n1)/c1ccccc1 | 0 | 109 | 65 | 79 | 0 | 0 | 93
CC(NC(=O)c1ccc(NC(=O)CC2SC(N3CCCC3)=NC2=O)cc1)c1ccc(S(N)(=O)=O)cc1 (stereo not drawn) | 0 | 0 | 0 | 0 | 0 | 0 | -
CSc1nc(Oc2cccc(C(F)(F)F)c2)cc(C(F)(F)F)n1 | 0 | 0 | 55 | 0 | 0 | 0 | 0 | MPTP abs DR=11;MPTP counter DR=0
Cc1cc([N+](=O)[O-])nn1CC(=O)Nc1sc2c(c1C(N)=O)CCCC2 | 0 | 0 | 0 | 0 | 0 | 0 | -
O=C(CN1CCN(C/C=C/c2ccccc2)CC1)NC(=O)NC1CCCCC1 | 0 | 0 | 0 | 0 | 0 | 0 | -
CCOC(=O)C(C)On1c(-c2cccc(Cl)c2)nc2ccc([N+](=O)[O-])cc21 (stereo not drawn) | 10 | 0 | 87 | 0 | 0 | 0 | 99
CC1CCN(C(=S)NC(=O)c2ccc(F)cc2)CC1 | 0 | 0 | 0 | 0 | 0 | 0 | -
CS(=O)(=O)N(CCc1ccccc1)CC(=O)N1CCCCCC1 | - | - | 0 | - | - | - | -
O=[N+]([O-])c1ccc(N=Nc2ccc(O)c3ccccc23)cc1 | 20 | - | 98 | - | - | 0 | 79
COc1ccc(Cn2c(C)c(C)c(C#N)c2NC(=O)Nc2ccc(Cl)cc2)cc1 | 0 | 0 | 94 | 0 | 0 | 0 | 78
COc1ccc(OCCCCc2c(C)n[nH]c2C)cc1 | 0 | - | 51 | - | 0 | 0 | 36
O=C(CCCN1C(=O)/C(=C\c2cccs2)SC1=S)Nc1ccc(C(=O)O)cc1 | 0 | 0 | 0 | 0 | 0 | 0 | -
C[C@@H]1CN([C@@H](C)CO)C(=O)c2cc(Br)cnc2O[C@@H]1CN(C)S(=O)(=O)c1ccc(F)cc1 | - | - | 0 | - | - | - | -
CCOCCCNCc1cn(-c2ccc(F)cc2F)nc1-c1ccccc1C | 0 | - | 57.8 | - | 0 | 0 | 0 | MPTP abs DR=14.6;MPTP counter DR=60.4
COc1ccc(-c2cc3ccccc3n2CC(O)CNCCO)cc1 (stereo not drawn) | 0 | 0 | 54 | 0 | 0 | 0 | 0 | MPTP abs DR=10;MPTP counter DR=0
CCNc1oc(COc2cccc(C)c2)nc1C#N | 0 | 0 | 0 | 0 | 0 | 0 | -
COCCCN1C(=O)c2ccc(C(=O)OCC(=O)N(CCC#N)c3cc(C)cc(C)c3)cc2C1=O | 0 | 0 | 0 | 0 | 0 | 0 | -
O=C1c2cccc3cccc(c23)C(=O)N1CC1CCN(CC(O)COCc2ccc3c(c2)OCO3)CC1 (stereo not drawn) | 0 | 0 | 56 | 0 | 0 | 0 | 0 | MPTP abs DR=9.6;MPTP counter DR=26
CC1CCC(C(C)C)C(OCC(O)CN2CCN(Cc3ccccc3)CC2)C1 (stereo not drawn) | 0 | 0 | 86 | 0 | 0 | 0 | 0 | MPTP abs DR=0;MPTP counter DR=40
